Compounds with a hit are over-represented: about 1.4% of the library has one in this group of screens.
VACV mCherry inh: qHTS for Stage-Specific Inhibitors of Vaccinia Orthopoxvirus: mCherry Reporter Primary qHTS. Potency, µM (series often up to 36.5 µM), inactives show top-dose activity change, negative = inhibition, most hits filed as inhibitors. 310,000 tested, 0.63% active. Vaccinia virus mCherry reporter infection, fluorescence; calls by dose curve; tested in A549 cells; note: % is set by controls: 0 for no effect and ±100 for the full control effect; nearly all actives have a fitted effect of over 35% in size
Vaccinia Venus: qHTS for Stage-Specific Inhibitors of Vaccinia Orthopoxvirus: Venus Reporter Primary qHTS. Vaccinia virus Venus reporter expression, fluorescence. 330,000 tested, 0.46% active. AID 720580, 2013. Potency, µM (highest dose often 36.5 µM), for the others: at the top dose activity change, negative = inhibition, usual class: inhibitors; calls by dose curve; tested in A549 cells; note: % is set by controls: 0 for no effect and ±100 for the full control effect; nearly all actives have a fitted effect of over 30% in size
AMA1 RON2 block: qHTS for Inhibitors of AMA1-RON; Towards Development of Antimalarial Drug Lead: Primary Screen. Plasmodium falciparum AMA1 (3D7) - RON2 peptide interaction. AlphaScreen AMA1-biotinylated RON2 peptide binding. Potency, µM (doses to about 58.2 µM), for the others: at the top dose activity change, negative = inhibition, hits mostly inhibitors. 360,000 tested, 0.2% active;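 note: 0% = vehicle wells and -100% = peptide control; nearly all actives have a fitted effect of over 45% in size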
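AMA1 (3D7) with his tag at 25 nM final met compounds first, then biotinylated RON2 peptide at 25 nM; detection used donor plus acceptor beads, 10 µg/mL apiece, read by AlphaScreen after 30 min at room temperature.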
AmpC detergent: qHTS Inhibitors of AmpC Beta-Lactamase (assay with detergent); AmpC hydrolysis of nitrocefin, absorbance 480 nm, 0.01% Triton; P00811; 370,000 tested, 0.041% active; Potency, µM (titrated, usually from 114 µM), for inactives: at the highest dose activity change, negative = inhibition, most hits filed as inhibitors;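 note: 0% = no-compound wells and -100% = no-enzyme wells; nearly all actives have a fitted effect of over 25% in size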
Target sequence (P00811 whole entry, looked up): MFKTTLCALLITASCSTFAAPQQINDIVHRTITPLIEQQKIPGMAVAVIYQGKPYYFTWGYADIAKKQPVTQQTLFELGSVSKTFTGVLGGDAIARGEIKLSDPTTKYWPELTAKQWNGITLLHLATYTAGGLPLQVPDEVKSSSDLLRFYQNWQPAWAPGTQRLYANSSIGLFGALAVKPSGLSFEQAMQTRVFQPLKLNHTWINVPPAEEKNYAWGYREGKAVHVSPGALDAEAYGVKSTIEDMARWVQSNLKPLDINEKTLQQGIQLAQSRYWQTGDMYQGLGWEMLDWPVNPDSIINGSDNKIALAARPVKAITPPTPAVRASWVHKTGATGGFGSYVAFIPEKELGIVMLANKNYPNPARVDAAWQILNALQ
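20 mM phosphate pH 7.0 + 0.01% (detergent screen) or 0.0001% Triton X-100; 5.3 nM AmpC reagent; cpd preinc 15 min RT; nitrocefin (800 uM stock) to start; A480 q20 s × 4 min; Activity was normalised to no-enzyme and no-compound control wells.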
SARS PLpro yeast: qHTS of Yeast-based Assay for SARS-CoV PLP; S. cerevisiae expressing SARS-CoV PLpro, growth rescue; Potency, µM (series often up to 32.9 µM), inactives show top-dose activity, positive = growth rescue, actives largely listed as activators; 330,000 tested, 0.19% active; AID 485353, 2010; calls by dose curve; note: 0% is about no effect; nearly all actives have a fitted effect of over 55% in size
AmpC inh no detg: qHTS Inhibitors of AmpC Beta-Lactamase (assay without detergent) | AID 485341, 2010 | Potency, µM (titrated, usually from 57.1 µM), without a hit: top-dose activity change, negative = inhibition, usual class: inhibitors | AmpC nitrocefin hydrolysis, absorbance 480 nm, 0.0001% Triton | 330,000 tested, 0.52% active | P00811;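 note: plate controls were no compound for no effect and no enzyme for full effect; nearly all actives have a fitted effect of over 20% in size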
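20 mM phosphate pH 7.0 + 0.01% (detergent screen) or 0.0001% Triton X-100; 5.3 nM AmpC reagent; cpd preinc 15 min RT; nitrocefin (800 uM stock) to start; A480 q20 s × 4 min; Activity was normalised to no-enzyme and no-compound control wells.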
* marks the source's active call; other numbers are inactive results; i = inactive; ? = inconclusive; / = no result given; ! = a repeat was not active; [ ] = another dose, or the depositor's remark. Unless noted, calls come from the whole dose curve; as a rule, active = well fitted curve in the direction sought with a large enough effect; inconclusive = small, poorly fitted or top-dose-only effect, or another doubt; inactive = no such curve, though single readings can be large; an effect the other way counts as inactive or inconclusive. Potency is the fitted concentration of half-maximal effect.

SMILES	VACV mCherry inh	Vaccinia Venus	AMA1 RON2 block	AmpC detergent	SARS PLpro yeast	AmpC inh no detg
CC(C)c1cccc(-c2ccc3c(c2)S(=O)(=O)c2cccc(C(=O)NCc4ccccc4Cl)c2C3=O)c1	?	12.6µM*	-2.3%	/	-15.9%	-44.6%
NS(=O)(=O)c1ccc(CCNc2ccn3nc(-c4cccc(C(F)(F)F)c4)cc3n2)cc1	8.91µM*	?	4.3%	/	/	/
CCCc1cc(=O)[nH]c(SCC(=O)NC(=O)c2ccccc2)n1	/	/	34.7%	?	7.9%	-6.0%
O=C(Nc1ccccc1N1CCOCC1)c1ccc([N+](=O)[O-])s1	4.47µM*	7.94µM*	?	/	-4.9%	-10.4%
COc1ccc(OC)c(NC(=O)c2cccc(Cn3cc(Br)c([N+](=O)[O-])n3)c2)c1	-26.0%	?	-18.8%	-0.5%	29.3%	-6.2%
CC/C(=N\Nc1ccccc1[N+](=O)[O-])c1ccc(O)cc1	?	?	15.8µM*	-2.1%	-1.5%	-43.6%
Cc1ccc(-c2cn3c(n2)sc2cc(C(=O)NCCCN4CCCCC4)ccc23)cc1	11.2µM*	8.91µM*	/	21.5%	/	/
COC(=O)C1C(=O)c2c([nH]c(C(=O)OC3CCCCC3)c2C)CC1C (stereo not drawn)	/	/	-8.0%	-12.3%	-5.4%	-27.4%
Cc1ccc(CNC(=O)c2nn(-c3ccc(Cl)cc3)nc2CO)cc1	3.2%	0.0%	/	20.2%	/	/
O=C1C=CC2(C=C1)O[C@H](Cc1ccccc1)[C@@H](Cc1ccccc1)O2	10µM*	22.4µM*	-4.6%	/	/	/
CCN1CCN(Cc2ccc(NC(=O)c3ccc(C)c(NC(=O)c4c[nH]c5cc(C(F)(F)F)ccc5c4=O)c3)cc2C(F)(F)F)CC1	?	14.1µM*	?	3.7%	-5.6%	85.2%
CN(C)S(=O)(=O)c1ccc(C(=O)NCCSc2c(-c3ccc(Cl)cc3)[nH]c3ccccc23)cc1	-22.8%	-26.7%	/	4.3%	/	/
O=C([C@@H]1C[C@@H](Sc2nc3ccccc3[nH]2)CN1Cc1ccc(Cl)cc1)N1CCN(c2ccccc2F)CC1	-9.7%	-22.1%	/	/	/	/
COC(=O)c1c(NC(=O)CN(C)CC(=O)Nc2ccc(C)cc2)sc2c1CCC(C)C2 (stereo not drawn)	/	/	75.1%	4.8%	1.8%	-4.2%
Oc1ccc(/C=N/Nc2ccnc3cc(Cl)ccc23)cc1O	?	-10.8%	2.3%	-7.6%	1.1%	11.2µM*
Cc1cnc(C)c(-c2cc(F)cc3c2OC(CNC(=O)c2cc(Cl)ccc2F)C3)n1 (stereo not drawn)	-7.9%	-8.1%	/	/	/	/
Cc1ccc(-c2nn3c(=O)cc(CN4CCN(C(=O)c5ccc(C(C)(C)C)cc5)CC4)nc3s2)cc1	-12.7%	-6.6%	/	14.0%	/	/
Cc1cccc(NC(=S)N/N=C/c2c[nH]c3ccccc23)c1	?	?	82.0%[11.6 µM]	-6.6%	-89.5%	15.8µM*
CCN1CCC(N2CCN(c3ccc(Cl)cc3)CC2)CC1	/	/	1.5%	-18.4%	7.5%	-9.3%
Cc1[nH]c2ccccc2c1C(c1c[nH]c2ccccc12)c1c(C)[nH]c2ccccc12	6.5%	11.4%	/	/	/	/
S=c1[nH]nc(-c2cc(-c3ccco3)[nH]n2)n1-c1cccc2ccccc12	/	/	-5.6%	-13.2%	5.6%	17.8µM*
CCCN1CCC(=O)N(CCC#N)CC1	i	-14.3%	/	/	/	/
O=C(N/N=C\c1cc(Cl)ccc1O)c1ccc(S(=O)(=O)N2CCCCC2)cc1	12.6µM*	?	8.3%	?	?	-32.3%
COc1ccc(-c2cc(C)cc3c2OC(CNC(=O)c2cc(C(C)C)on2)C3)nn1 (stereo not drawn)	-7.2%	5.4%	/	/	/	/
CC12CCC(C(=O)O)(C/C1=N\O)C2(C)C (stereo not drawn)	-9.4%	-7.2%	0.6%	-8.1%	11.2µM*!	-12.6%
SMILES	VACV mCherry inh	Vaccinia Venus	AMA1 RON2 block	AmpC detergent	SARS PLpro yeast	AmpC inh no detg
COc1cc(/C=C2/NC(=O)N(Cc3ccccc3F)C2=O)cc(OC)c1O	5.01µM*	-1.2%	-7.3%	4.3%	2.1%	-32.7%
Cc1cc2c(=O)n(Cc3ccco3)c(SCC(=O)c3ccc(Cl)s3)nc2s1	/	/	6.4%	-1.2%	2.6%	28.2µM*
Cc1cc(=O)n2c(C(=O)Nc3ccc(Br)cc3)c(C(=O)Nc3ccccc3)sc2n1	-5.3%	1.6%	/	10.9%	/	/
C=C1C(=O)[C@@]23[C@H](O)C[C@@H]4C(C)(C)CC[C@H](O)[C@]4(C)[C@@H]2C[C@H](O)[C@@H]1[C@H]3O	?	4.47µM*	-2.9%	?	3.8%	-17.3%
Cc1cc(Sc2nc(NC(C)C)nc(NC(C)C)n2)nc(Cl)n1	7.94µM*	?	0.0%	3.3%	0.7%	1.6%
Cc1nccc2c1[nH]c1ccccc12	-10.6%	-18.4%	19.2%	3.2%	-0.5%	-8.7%
CC(C)(C)C1CCC2(CC1)Nc1cccc3cccc(c13)N2	-3.8%	-6.1%	-7.0%	?	-11.2%	12.6µM*
O=[N+]([O-])c1ccc(/C=N/n2cnc3ccccc32)s1	5.01µM*	6.31µM*	7.1%	-11.9%	-64.3%	-16.9%
C=C(C)C1CC=C(C)/C(=N/NC(=S)Nc2ccccc2)C1 (stereo not drawn)	i	-17.6%	23.9%[2.32 µM]	-7.2%	10µM*	-52.7%
CN1CCN(C2=C(Cl)C(=O)c3ccccc3C2=O)CC1	?	10µM*	-5.0%	/	/	/
CC(=O)OC1CC(OC(C)=O)[C@]2(C)C(CC(OC(C)=O)[C@]3(C)C2CC[C@@]2(C)C(c4ccoc4)C[C@H]4O[C@]432)C1(C)C (stereo partly drawn)	-23.5%	-18.6%	/	/	/	/
CC(C)(C)c1ccc(OCCCC(=O)NNC(=O)c2ccccc2O)cc1	14.1µM*	?	68.7%	?	6.1%	-47.8%
CC(C)=CC(O)C/C(C)=C/COc1ccc2ccc(=O)oc2c1 (stereo not drawn)	10µM*	10µM*	-5.7%	4.2%	-2.2%	-10.2%
CSc1nnc(CNC(=O)c2cccc3ccccc23)n1-c1ccccc1C	-6.3%	1.1%	/	/	/	/
COC(=O)c1c(NC(=O)CN2C(=O)NC3(CCc4ccccc4C3)C2=O)sc2c1CCCCC2 (stereo not drawn)	-9.0%	-2.6%	-5.4%	-15.7%	-2.9%	3.55µM*
Cc1nn(CCCC(=O)NCc2ccccc2)c(=O)c2nccn12	2.1%	4.3%	-0.7%	?	2.7%	-4.3%
O=C(NNC(=O)c1cccnc1SCc1cccc([N+](=O)[O-])c1)c1ccc(F)cc1	-10.3%	-15.4%	74.0%	-10.4%	-8.8%	-21.3%
COc1cc(OC)c(N(C)S(=O)(=O)c2cccc(C(=O)OCC(=O)c3c[nH]c4ccccc34)c2)cc1Cl	-25.1%	-24.8%	17.9%	?	3.5%	3.98µM*

Compound activity (PubChem BioAssay)
